Measurements taken from a collection of fitness landscapes (doi:10.1126/science.1257360).
Whole data set: some 140,000 sequences, median “enrichment ratio after two sorts for PhoP signalling” near 0, cut for the highest 2% near 11. The sample as a whole holds a higher share of the highest values than the screen did.

B1: PhoQ; a variant is named by its letters at X, in order, P23837 (parent)
chain: MKKLLRLFFPLSLRVRFLLATAAVVLVLSLAYGMVALIGYSVSFDKTTFRLLRGESNLFYTLAKWENNKLHVELPENIDKQSPTMTLIYDENGQLLWAQRDVPWLMKMIQPDWLKSNGFHEIEADVNDTSLLLSGDHSIQQQLQEVREDDDDAEMTHSVAVNVYPATSRMPKLTIVVVDTIPVELKSSYMVWSWFIYVLSANLLLVIPLLWVAAWWSLRPIEALAKEVRELEEHNRELLNPATTRELTSLVRNLNRLLKSERERYDKYRTTLTDLTHSLKTPLXXLQXXLRSLRSEKMSVSDAEPVMLEQISRISQQIGYYLHRASMRGGTLLSRELHPVAPLLDNLTSALNKVYQRKGVNISLDISPEISFVGEQNDFVEVMGNVLDNACKYCLEFVEISARQTDEHLYIVVEDDGPGIPLSKREVIFDRGQRVDTLRPGQGVGLAVAREITEQYEGKIVAGESMLGGARMEVIFGRQHSAPKDE

Variants of: B1
Experiment: enrichment ratio after two sorts for PhoP signalling (ratio (wild type AVST 3.29)); higher = more functional
Conditions: with PhoP (E. coli)
Variant SRES has an enrichment ratio of no more than 0.25.
PTVM showed an enrichment ratio of no more than 0.25.
GKLF gave an enrichment ratio of no more than 0.25.
For IMPS, the enrichment ratio was no more than 0.25.
KGLY showed an enrichment ratio of no more than 0.25.
FVII gave an enrichment ratio of no more than 0.25.
VELP was tested, and the enrichment ratio was no more than 0.25.
RMVC showed an enrichment ratio of no more than 0.25.
For DREF, the enrichment ratio was no more than 0.25.
PGRT was tested, and the enrichment ratio was no more than 0.25.
NVWQ was tested, and the enrichment ratio was no more than 0.25.
TPWQ gave an enrichment ratio of no more than 0.25.
Variant MHWQ has an enrichment ratio of no more than 0.25.
MMWQ showed an enrichment ratio of no more than 0.25.
In the case of MGGG, the enrichment ratio is reported as no more than 0.25.
Variant MGWQ has an enrichment ratio of 24.5.
MRWQ gave an enrichment ratio of no more than 0.25.
Variant MIWQ has an enrichment ratio of 24.2.
With QLWQ the enrichment ratio was 11.9.
REHV was tested, and the enrichment ratio was no more than 0.25.
INFD showed an enrichment ratio of no more than 0.25.
In the case of HGVS, the enrichment ratio is reported as no more than 0.25.
With ASCP the enrichment ratio was no more than 0.25.
With ASCA the enrichment ratio was 13.5.
For ASCK, the enrichment ratio was 22.8.
ASNM was tested, and the enrichment ratio was 5.71.
With ASQV the enrichment ratio was 1.45.
ASIE was tested, and the enrichment ratio was 0.421.
KSCK was tested, and the enrichment ratio was no more than 0.25.
In the case of ASIV, the enrichment ratio is reported as 11.4.
ASCV showed an enrichment ratio of 18.9.
ASIS was tested, and the enrichment ratio was 7.49.
In the case of ASCQ, the enrichment ratio is reported as 4.02.
In the case of ASTW, the enrichment ratio is reported as no more than 0.25.
With DLCQ the enrichment ratio was no more than 0.25.
APTW showed an enrichment ratio of no more than 0.25.
For NWDH, the enrichment ratio was no more than 0.25.
QMYQ gave an enrichment ratio of 7.96.
For QHMS, the enrichment ratio was no more than 0.25.
Work on AITV yielded an enrichment ratio of 6.12.
ATIN gave an enrichment ratio of 11.9.
In the case of ASGG, the enrichment ratio is reported as 4.75.
Work on YTIN yielded an enrichment ratio of no more than 0.25.
In the case of ASTV, the enrichment ratio is reported as 12.1.
For ADIN, the enrichment ratio was no more than 0.25.
ASDV gave an enrichment ratio of no more than 0.25.
Variant AHTV has an enrichment ratio of no more than 0.25.
ASCG was tested, and the enrichment ratio was 18.9.
ANTV gave an enrichment ratio of 16.3.
For ASFG, the enrichment ratio was 1.66.
VRTV showed an enrichment ratio of no more than 0.25.
In the case of HSQP, the enrichment ratio is reported as no more than 0.25.
Variant RWHM has an enrichment ratio of no more than 0.25.
Variant HETV has an enrichment ratio of 4.78.
For RMYW, the enrichment ratio was no more than 0.25.
With EHNH the enrichment ratio was no more than 0.25.
With VGEA the enrichment ratio was no more than 0.25.
SAAE showed an enrichment ratio of no more than 0.25.
With RITI the enrichment ratio was no more than 0.25.
With GKRA the enrichment ratio was no more than 0.25.
KSIN gave an enrichment ratio of no more than 0.25.
KSIA showed an enrichment ratio of no more than 0.25.
ASCM showed an enrichment ratio of 11.6.
ASIA showed an enrichment ratio of 13.9.
VRCM showed an enrichment ratio of no more than 0.25.
In the case of ASNK, the enrichment ratio is reported as no more than 0.25.
ASIR gave an enrichment ratio of 0.563.
ASVN gave an enrichment ratio of 7.54.
ASIM was tested, and the enrichment ratio was 14.6.
TSIA was tested, and the enrichment ratio was 2.99.
Variant ASIN has an enrichment ratio of 12.
PHTE was tested, and the enrichment ratio was no more than 0.25.
IMWY gave an enrichment ratio of no more than 0.25.
TLSA was tested, and the enrichment ratio was 7.98.
KLEH was tested, and the enrichment ratio was no more than 0.25.
For ISEL, the enrichment ratio was no more than 0.25.
For VMQA, the enrichment ratio was no more than 0.25.
GMPK was tested, and the enrichment ratio was no more than 0.25.
AWTV was tested, and the enrichment ratio was no more than 0.25.
In the case of ASWV, the enrichment ratio is reported as no more than 0.25.
In the case of TNTV, the enrichment ratio is reported as 10.2.
For MLTV, the enrichment ratio was no more than 0.25.
ASTC gave an enrichment ratio of 5.39.
In the case of ASIC, the enrichment ratio is reported as 12.1.
ASRC gave an enrichment ratio of no more than 0.25.
For ASAV, the enrichment ratio was 11.5.
For AMTV, the enrichment ratio was 9.95.
For MNTV, the enrichment ratio was 12.2.
For ASAE, the enrichment ratio was 5.56.
Variant AVTV has an enrichment ratio of 12.1.
